Results as given in PubChem BioAssay (NCI).
The panel holds about 83,000 compounds, 20% with a hit somewhere; the sample as a whole holds those more often.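 Values shown are percent growth following 48 h exposure of cells in 96-well plates to a single concentration of compound; below 10 was considered active.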 A number with no mark means an inactive call. The source made the active and inactive calls.

What was measured:
Assay in all cases: NCI-60 one-dose screen, 48 h (100 = growth as untreated, 0 = no growth, -100 = all killed)
Conditions in all cases: 10 µM
[1] = system: HT29 colon
[2] = system: SNB-75 CNS
[3] = system: SNB-19 CNS
[4] = system: U251 CNS
[5] = system: PC-3 prostate
[6] = system: SK-MEL-5 melanoma
[7] = system: UACC-62 melanoma
[8] = system: LOX IMVI melanoma
[9] = system: SK-MEL-28 melanoma
[10] = system: SK-MEL-2 melanoma

Row | SMILES | growth [1] | growth [2] | growth [3] | growth [4] | growth [5] | growth [6] | growth [7] | growth [8] | growth [9] | growth [10]
1 | N=c1nc(N)ncn1-c1ccccc1 | 96.4% | 86.5% | 98.2% | 95.1% | 96.8% | 102% | 93.5% | 94.9% | 98.6% | 106%
2 | COc1cc(-c2nc(Nc3nc4ccccc4s3)[nH]c(=O)c2C#N)cc(OC)c1O | 110% | 88.6% | 96.1% | 105% | 101% | 106% | 102% | 106% | 110% | 105%
3 | COc1cccc(-c2cc(-c3cccc(NS(C)(=O)=O)c3)nc(N)c2C#N)c1O | 12.6% | -16.4% (active) | 42.3% | 30.9% | 16.6% | 11.9% | 52.9% | 46.6% | 76.7% | 69%
4 | COc1ccc(-c2nc3ncccn3c2-c2nnc(-c3ccc(F)cc3)o2)cc1 | 107% | 94.7% | 96.9% | 106% | 92.8% | 91.8% | 91.1% | 87.7% | 99.5% | 111%
5 | CC(C)=CCc1cc(O)cc2c1OC(C=C(C)C)C1=C2C(=O)C2=C(NCCS2(=O)=O)C1=O (stereo not given) | -14.9% (active) | 18.5% | -44.5% (active) | -85% (active) | 10% | -96.7% (active) | -18.9% (active) | -56.2% (active) | -33.4% (active) | -28.9% (active)
6 | COc1ccc2nc3cc(Cl)ccc3c(NCCNCC(C)O)c2c1 (stereo not given) | -37.7% (active) | 63.7% | 34% | -8.32% (active) | 28.1% | 81% | 54.1% | 14.5% | 54.7% | 31.1%
7 | CCOC(=O)N/N=C\C(C)=N\NC(=O)OCC | 98% | 92.1% | 98.5% | 92.7% | 93% | 109% | 99.3% | 96.2% | 103% | 111%
8 | Cn1c(C(N)=O)cc2c1-c1nc(Nc3ccccc3)ncc1CCC2 | 70% | 35.6% | 58.4% | 26.9% | 59.5% | 72.1% | 37.1% | 40.5% | 68.7% | 46%
9 | COC(=O)C(=C\c1ccc2c(c1)OCO2)/C(=C/c1ccc2c(c1)OCO2)C(=O)OC | 88.9% | 87.7% | 106% | 98.5% | 93.8% | 101% | 98.6% | 90.8% | 103% | 102%
10 | ClCCOCCn1cnc2c(Cl)nc(Cl)nc21 | 36.6% | 57.1% | 88.2% | 67.3% | 35.2% | 52.3% | 45.1% | -13.9% (active) | 72.8% | 67.6%
11 | CN(C)c1ccc(-c2cc(-c3cccc(NS(C)(=O)=O)c3)nc(N)c2C#N)cc1 | 8.8% (active) | -2.46% (active) | 43.3% | 20.3% | 10.4% | 4.17% (active) | 47.4% | 23.7% | 69% | 57.2%
12 | Cc1ccc(C(=O)N2C/C(=C/c3ccccc3)C(=O)/C(=C/c3ccccc3)C2)cc1 | -17.9% (active) | 67.9% | 83% | 47% | 65.3% | 58.9% | 76.9% | -24.5% (active) | 79.8% | 80.2%
13 | O=C1/C(=C\c2ccc(Br)cc2)CN(C(=O)c2ccccc2F)C/C1=C\c1ccc(Br)cc1 | -47.4% (active) | 56.5% | 54.3% | -66.6% (active) | 3.89% (active) | 30.4% | -3.15% (active) | -85.5% (active) | 15.1% | 66%
14 | CC(C)(C#N)Nc1ccccc1 | 99.5% | 79.5% | 98.9% | 95.4% | 108% | 107% | 98.5% | 97.8% | 111% | 109%
15 | COc1cc(/C=N/NC(=O)c2ccccc2Nc2ccnc(C(F)(F)F)c2)ccc1O | 118% | 94.1% | 93.2% | 106% | 111% | 106% | 115% | 114% | 118% | 113%
16 | COc1ccc(/C=C/C(=O)Nc2ccc(-c3nc4ccc(F)cc4s3)cc2)cc1 | 101% | 102% | 99% | 95.4% | 94.6% | 86.8% | 99.8% | 94.7% | 109% | 117%
17 | N#CCCN1C/C(=C/c2ccc(Br)cc2)C(=O)/C(=C/c2ccc(Br)cc2)C1 | -33.8% (active) | 33.3% | -46.6% (active) | -80.8% (active) | -34% (active) | 1.94% (active) | -75% (active) | -71.3% (active) | -36.8% (active) | 5.41% (active)
18 | CCC(=O)N1C/C(=C/c2ccc(Br)cc2)C(=O)/C(=C/c2ccc(Br)cc2)C1 | -58.9% (active) | 1.74% (active) | -32.7% (active) | -81.4% (active) | -42.8% (active) | -53.8% (active) | -80.3% (active) | -87.7% (active) | -72.4% (active) | -33.8% (active)
19 | CCOC(=O)C1(CC(C)C)CCOC1=O (stereo not given) | 104% | 86.8% | 102% | 95.2% | 93.3% | 104% | 96.7% | 96.8% | 103% | 113%
20 | Nc1ccc2c(c1)C1(CCC2)NC(=O)NC1=O (stereo not given) | 104% | 90.2% | 96.6% | 91.5% | 92% | 98.6% | 106% | 97.7% | 113% | 99.7%
21 | O=C1/C(=C\c2ccccc2)CN(C(=O)c2ccccc2F)C/C1=C\c1ccccc1 | -46.7% (active) | 53.5% | 51% | -36% (active) | 8.54% (active) | -48.6% (active) | -17.4% (active) | -86% (active) | -56.7% (active) | 54.8%
22 | CN(C)CC(O)c1ccc2cc(Br)c3ccccc3c2c1 (stereo not given) | 22% | 41.8% | 64.7% | 56.4% | 49% | 62.3% | -64.8% (active) | 28.9% | 32.7% | 102%
23 | COc1cc(NC(=O)CSc2nc3ccccc3c(=O)n2CCc2ccccc2)cc(OC)c1OC | 15.4% | -26.7% (active) | 27% | -12.5% (active) | 41.8% | -41.9% (active) | 25.3% | 30.6% | 37.5% | -2.19% (active)
24 | CC1(C)N=C(N)N=C(N)N1c1ccc(CCc2ccccc2)c(Cl)c1 | 1.41% (active) | 35.8% | 31.6% | 13.2% | 18.7% | 0.745% (active) | 23% | 12.6% | 30.3% | 34.9%
25 | COc1cc2c(cc1OCCCN1CCN(c3ncnc4ccccc34)CC1)N=CC1CCCN1C2=O (stereo not given) | 12.3% | -29.8% (active) | 12% | 1.3% (active) | -53% (active) | -95.7% (active) | -91.8% (active) | -39.4% (active) | -9.59% (active) | 6.33% (active)
26 | Nc1ncn([C@@H]2O[C@H](CO)[C@@H](O)[C@H]2O)c(=O)n1 | 19.9% | 20.3% | 46.6% | 19.6% | 31% | 48.3% | 12.5% | -9.93% (active) | 34.8% | -21.5% (active)
27 | CNc1ccc(CSc2ccc(C)cc2)cc1 | 100% | 60.7% | 93.3% | 52.4% | 60% | 67.7% | 86.2% | 92.1% | 93.8% | 96.8%
28 | Cc1cn(C2CCCCO2)c(=O)nc1NO (stereo not given) | 110% | 99.3% | 105% | 112% | 104% | 108% | 104% | 110% | 116% | 120%
